A short description of assay [1]: Her2 expression decrease, cell viability multiplex – SKBR3 breast tumor cells, AlphaScreen, ATP viability, primary screen (AID 461;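 active = Her2 level under about 52% in both replicate screens, with viability over 70% of control, limit read from the data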;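 as to Her2 level: lower value means less Her2 protein in the cells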;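 as to viability: percent of carrier control wells set as 100% viability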). The settings on record: SKBR3 Her2 protein level, 18-24 h, measured here: SKBR3 viability, ATP luminescence, at 10 µM. Background: Alpha assays give light when donor and acceptor beads are brought close together.
The target in assay [2] is Receptor tyrosine-protein kinase erbB-2 (Homo sapiens) (UniProt P04626). The description is as above. The settings on record: 18-24 h, at 10 µM, stronger effect = lower value.
Assay [3] is described as follows: reduced viability of SK-BR-3 breast cancer cells – cell-based, 24 h, human, pilot screen (AID 572;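 active = viability at or below 10% of carrier control in both of two separate runs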;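 also: compound exposure lasted between 18 and 24 h rather than exactly 24 h; 100% = carrier-treated control wells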). The settings on record: SK-BR-3 viability, CellTiter-Glo luminescence, at 10 µM, stronger effect = lower value. (In general: Cellular ATP, detected with luciferase, serves as a proxy for viable cell number.)
A short description of assay [4]: HUVEC growth inhibition – cell-based, human, primary screen (AID 575;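 active = viability at or below 30% in both replicate assays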;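 also: 100% = median of untreated cell wells with 0.1% DMSO on each plate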). The settings on record: HUVEC proliferation, CellTiter-Glo luminescence, 72 h; at 10 µM; stronger effect = lower value.
Assay [5] can be described thus: H69AR cell proliferation blockers – human, duplicate replicates, primary screen (AID 580;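 active = viability at or under a set limit in both replicates, limit being median viability minus 3 SD, cut at about 48% in these data, passing the limit was not always enough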;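 also: 100% = mean luminescence of untreated wells and 0% = no signal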). As to conditions: H69AR lung tumor cells viability, ATP luminescence, 72 h; at 10 µM; stronger effect = lower value.
Assay [6] can be described thus: MRP1 drug-resistance reversers in H69AR cells – cell-based, doxorubicin co-treatment, pilot screen (AID 601). The settings on record: CellTiter-Glo, 72 h, at 10 µM; for differential viability (reversal): stronger effect = higher value.
The nature of assay [7]: yeast transport mutant growth inhibition pilot in 384-well plates, post-Golgi transport modulator project (AID 636; in the data active = inhibition above about 31%). As to conditions: absorbance 615 nm, about 18 h, stronger effect = higher value.
The nature of assay [8]: growth suppression of yeast trafficking mutant, preliminary HTS, modulators of trafficking downstream of Golgi apparatus project, 1536-format plate, OD 615 nm (AID 637; in the data active = inhibition above about 30%). The settings on record: yeast transport mutant growth, absorbance 615 nm, 18 h; stronger effect = higher value.
The nature of assay [9]: S. cerevisiae growth inhibition in permissive medium (OD615), pilot counter-assay for S. cerevisiae lifespan shortening project, permissive growth control (AID 705;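 active = growth inhibition above 25% in both replicates, a cutoff set 3 SD above the mean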). As to conditions: OD615, 24 h, at 10 µM, stronger effect = higher value.
Assay [10] is described as follows: S. cerevisiae growth inhibition in restrictive medium, OD615, pilot screen, restrictive growth control, yeast lifespan reduction project (AID 706;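 active = growth inhibition above a set limit, 3 SD over mean compound inhibition, in both replicates, cut at about 43% in these data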;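 also: modified DeaD lifespan yeast strain shifted to restrictive glucose medium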). The settings on record: OD615, 48 h, at 10 µM, stronger effect = higher value.
The nature of assay [11]: doxorubicin toxicity protection in MRP-1 cells – H69AR cells, CellTiter-Glo, duplicate, MRP-1 activator project, pilot screen (AID 807;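 active = viability increase at or above a cutoff of the median across tested compounds plus 3 SD, cut at about 8.5% in these data, passing the limit was not always enough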;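 also: compound pretreatment 18-22 h then 72 h combined with doxorubicin; 0% = doxorubicin alone and 100% = vehicle without doxorubicin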). The settings on record: H69AR viability with doxorubicin, CellTiter-Glo luminescence; at 10 µM; stronger effect = higher value.
Assay [12] is described as follows: viability of HCT116 without oncogenic beta-catenin – human colon tumor cells, pilot screen (AID 823;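 active = cell viability at or below a set limit in both duplicate runs, the limit being the all-compound median minus 4 SD, cut at about 23% in these data, passing the limit was not always enough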;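 also: 0% = wells killed by 20 µM Hyamine and 100% = untreated DMSO cell wells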). As to conditions: HCT116 beta-catenin knockout viability, CellTiter-Glo, 60 h; at 10 µM; stronger effect = lower value.
Assay [13] is described as follows: viability of PTEN-null HCT116 cells – cell-based, HCT116 clonal line, CellTiter-Glo, pilot screen (AID 824;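 active = viability at or below 27.92% in each of two runs, the all-compound median minus 4 SD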;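 also: 0% = 20 µM Hyamine control and 100% = vehicle cell control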). As to conditions: HCT116 PTEN-deleted viability, 60 h, at 10 µM, stronger effect = lower value.
Assay [14] can be described thus: RAM pathway blockade in budding yeast – dse1pr::URA3 reporter, 5-FOA selection, pilot screen (AID 869;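 active = inhibition over a set limit, the all-compound mean plus 3 SD, in both replicate runs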;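 also: 0% = DMSO wells with no growth and 100% = 10 µM 1-NA-PP1 with full growth; RAM network block rescues cells from 5-FOA so hits raise OD615 growth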). The settings on record: S. cerevisiae dse1pr::URA3 5-FOA growth, OD615, 2 d; at 10 µM; stronger effect = higher value; strain carries analog-sensitive mutant Cbk1 kinase.
Assay [15] in a line: RAM signaling pathway blockade in yeast – S. cerevisiae, Pdr1DBD-CYC8 efflux-inhibited sensitized strain, primary screen (AID 1298;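 active = RAM network inhibition above 8.4% in each of two replicates, 3 SD over the compound average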;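 also: 0% = DMSO untreated cells without growth and 100% = 10 µM 1-NA-PP1 full growth; higher means more yeast growth rescued from 5-FOA killing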). The settings on record: S. cerevisiae cbk1-as DSE1-URA3 strain, 5-FOA growth OD615, 2 d; at 50 µM; stronger effect = higher value.
[16] abbreviates: H69AR cells + 2 uM doxorubicin, measured here: viability with 2 uM doxorubicin, stronger effect = lower value.
Where [17] appears, read: H69AR cells, compound alone cytotoxicity.

Results filed as inconclusive are left out. Calls of active or inactive are those of the source.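 The calls were made as follows, unless noted: active = viability loss from added drug above about 55%, and viability with drug at most 40%, in both replicates (limit read from the data, passing the limit was not always enough); inconclusive = both conditions met in only one replicate; inactive = neither replicate meets both conditions.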

Receptor tyrosine-protein kinase erbB-2 (Homo sapiens), sequence (P04626 whole entry, looked up): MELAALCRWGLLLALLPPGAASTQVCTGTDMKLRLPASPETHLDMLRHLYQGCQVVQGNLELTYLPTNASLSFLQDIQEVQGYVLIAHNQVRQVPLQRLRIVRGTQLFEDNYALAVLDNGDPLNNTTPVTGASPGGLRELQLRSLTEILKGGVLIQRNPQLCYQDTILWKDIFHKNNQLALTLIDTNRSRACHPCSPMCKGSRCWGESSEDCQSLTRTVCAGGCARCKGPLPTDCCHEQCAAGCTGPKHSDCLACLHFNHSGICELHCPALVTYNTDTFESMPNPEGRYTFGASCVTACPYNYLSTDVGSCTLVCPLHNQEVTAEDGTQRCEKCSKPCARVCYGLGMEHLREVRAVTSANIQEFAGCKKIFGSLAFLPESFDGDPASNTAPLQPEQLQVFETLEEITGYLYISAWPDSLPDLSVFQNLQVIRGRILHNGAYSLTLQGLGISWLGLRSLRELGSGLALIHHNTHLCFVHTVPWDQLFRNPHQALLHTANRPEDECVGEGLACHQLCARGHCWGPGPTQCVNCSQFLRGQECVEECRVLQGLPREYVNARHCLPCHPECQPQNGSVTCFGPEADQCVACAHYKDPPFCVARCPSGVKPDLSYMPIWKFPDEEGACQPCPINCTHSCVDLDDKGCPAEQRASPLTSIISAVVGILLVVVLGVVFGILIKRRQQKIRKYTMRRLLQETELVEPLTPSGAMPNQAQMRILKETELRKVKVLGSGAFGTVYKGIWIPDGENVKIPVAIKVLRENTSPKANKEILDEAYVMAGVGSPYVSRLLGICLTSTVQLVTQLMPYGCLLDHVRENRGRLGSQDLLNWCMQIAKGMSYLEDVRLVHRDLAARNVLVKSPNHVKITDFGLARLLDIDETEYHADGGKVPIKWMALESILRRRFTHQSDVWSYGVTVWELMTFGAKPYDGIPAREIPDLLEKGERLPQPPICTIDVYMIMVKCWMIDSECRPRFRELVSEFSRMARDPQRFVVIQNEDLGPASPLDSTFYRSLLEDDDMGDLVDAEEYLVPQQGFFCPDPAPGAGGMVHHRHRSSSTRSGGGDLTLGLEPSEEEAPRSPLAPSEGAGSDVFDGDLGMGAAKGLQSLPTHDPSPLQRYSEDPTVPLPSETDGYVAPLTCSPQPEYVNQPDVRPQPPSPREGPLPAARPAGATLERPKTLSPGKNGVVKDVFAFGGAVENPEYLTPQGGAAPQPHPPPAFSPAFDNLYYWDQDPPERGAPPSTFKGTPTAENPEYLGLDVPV

With `C=C(Cl)COc1ccc2c(C)cc(=O)oc2c1`, the viability in [1] was 108%; in assay [3], 108% (inactive); in assay [4], 102% (inactive); in assay [5], 101% (inactive); in [6] (setting [16]), 103%; in [6] (setting [17]), 101%. For the same compound, the viability is 97.8% (inactive) in assay [12] and 84% (inactive) in assay [13]. Besides, the Her2 level in assay [2] is 92.5% (inactive). The differential viability (reversal) in [6] (H69AR cells + 2 uM doxorubicin) is -2.75% (inactive). Moreover, the figures for the inhibition in [7], in [8] and in assay [14] were 1.89% (inactive), -5.56% (inactive) and 0.795% (inactive), respectively. Besides, the growth inhibition is -6.04% (inactive) in [9] and 5.47% (inactive) in assay [10]. Besides, in assay [11], the viability increase is -0.42% (inactive). The RAM network inhibition in assay [15] is 0.1% (inactive).
Consider `CC(C)Cc1nnc(NS(=O)(=O)c2ccc(Cl)cc2)s1`, for which the viability in assay [1] was 91.5%; in assay [3], 91.5% (inactive); in assay [4], 90.1% (inactive); in [5], 90% (inactive); in [6] (setting [16]), 94.7%; in assay [6] (setting [17]), 90%. For the same compound, the results for the viability in assay [12] and in assay [13] were 99.2% (inactive) and 96.7% (inactive), respectively. Further, the Her2 level in assay [2] is 98% (inactive). Moreover, in [6] (H69AR cells + 2 uM doxorubicin), the differential viability (reversal) is -4.72% (inactive). Further, the inhibition in [7] is -4.53% (inactive); in assay [8], -0.5% (inactive); in [14], 1.43% (inactive). Besides, the values for the growth inhibition in [9] and in assay [10] were -22.6% (inactive) and 3.6% (inactive), respectively. In addition, the viability increase in assay [11] was 2.68% (inactive). The RAM network inhibition in assay [15] is 4.53% (inactive).
`Cn1nnnc1SCC(=O)Nc1ccccc1-c1ccccc1`: the viability was 100% in [1]; 100% (inactive) in assay [3]; 99% (inactive) in [4]; 91.2% (inactive) in assay [5]; 81.6% in [6] (setting [16]); 91.2% in [6] (setting [17]). The viability in assay [12] was 97.4% (inactive); in assay [13], 90% (inactive). Besides, the Her2 level in [2] was 110% (inactive). Besides, the differential viability (reversal) in assay [6] (H69AR cells + 2 uM doxorubicin) was 9.64% (inactive). Further, the inhibition in [7] is -2.44% (inactive); in [8] it was -1.33% (inactive); in assay [14] it was 0.31% (inactive). For the same compound, the growth inhibition in [9] was -19.3% (inactive); in [10], -10.2% (inactive). Also, in assay [11], the viability increase is -0.09% (inactive). Further, in [15], the RAM network inhibition was 0.77% (inactive).
For the compound `O=C(NCCSc1c[nH]c2ccccc12)c1ccco1`, the viability is 112% in [1]; 112% (inactive) in assay [3]; 64.5% (inactive) in assay [4]; 65.1% (inactive) in [5]; 90.6% in assay [6] (setting [16]); 65.1% in assay [6] (setting [17]). Further, the viability in assay [12] is 102% (inactive); in assay [13], 91.6% (inactive). Moreover, the Her2 level in [2] is 93.5% (inactive). Also, the differential viability (reversal) in [6] (H69AR cells + 2 uM doxorubicin) is -25.6% (inactive). The values for the inhibition in assay [7], in assay [8] and in [14] were -4.8% (inactive), 0% (inactive) and 1.83% (inactive), respectively. Further, the values for the growth inhibition in assay [9] and in assay [10] were -5% (inactive) and -2.81% (inactive), respectively. The viability increase in assay [11] is -6.06% (inactive). The RAM network inhibition in assay [15] was 0.88% (inactive).
For the compound `O=C(C1COc2ccccc2O1)N1CCCC1` (stereo not given), the viability is 80% in assay [1]; 80% (inactive) in [3]; 86.8% (inactive) in [4]; 94.8% (inactive) in assay [5]; 93.1% in [6] (setting [16]); 94.8% in assay [6] (setting [17]). Further, the viability was 105% (inactive) in [12] and 96.9% (inactive) in assay [13]. Besides, the Her2 level in assay [2] is 112% (inactive). Also, in assay [6] (H69AR cells + 2 uM doxorubicin), the differential viability (reversal) is 1.71% (inactive). Further, the inhibition in assay [7] was -1.41% (inactive); in assay [8], -10.2% (inactive); in assay [14] it was 2.62% (inactive). The figures for the growth inhibition in assay [9] and in [10] were -16.3% (inactive) and -10.1% (inactive), respectively. The viability increase in assay [11] was -0.88% (inactive). Further, the RAM network inhibition in [15] was -0.78% (inactive).

In general, viability refers to a read-out of living cells in per cent, often relative to untreated cells. The inhibition is the relative decrease from the control value, in per cent.

The record behind these values is PubChem BioAssay.
